Source: PubChem BioAssay (NCATS)
Results filed as inconclusive are left out. Values without a mark were called inactive. The source made the active and inactive calls. Calls follow the shape of the dose curve; as a rule, active = well fitted curve in the direction sought with a large enough effect; inconclusive = small, poorly fitted or top-dose-only effect, or another doubt; inactive = no such curve, though single readings can be large; an effect the other way counts as inactive or inconclusive.

Key:
[1] = biological target: Arylsulfatase A (Homo sapiens) (UniProt P15289); experiment: qHTS screen for enhancers of Arylsulfatase A (ASA1): LOPAC Validation Assay (AID 720538); conditions: ASA enzyme activity, LOPAC qHTS enhancer assay; series mostly up to 57.5 µM
Arylsulfatase A (Homo sapiens), sequence (P15289 whole entry, looked up): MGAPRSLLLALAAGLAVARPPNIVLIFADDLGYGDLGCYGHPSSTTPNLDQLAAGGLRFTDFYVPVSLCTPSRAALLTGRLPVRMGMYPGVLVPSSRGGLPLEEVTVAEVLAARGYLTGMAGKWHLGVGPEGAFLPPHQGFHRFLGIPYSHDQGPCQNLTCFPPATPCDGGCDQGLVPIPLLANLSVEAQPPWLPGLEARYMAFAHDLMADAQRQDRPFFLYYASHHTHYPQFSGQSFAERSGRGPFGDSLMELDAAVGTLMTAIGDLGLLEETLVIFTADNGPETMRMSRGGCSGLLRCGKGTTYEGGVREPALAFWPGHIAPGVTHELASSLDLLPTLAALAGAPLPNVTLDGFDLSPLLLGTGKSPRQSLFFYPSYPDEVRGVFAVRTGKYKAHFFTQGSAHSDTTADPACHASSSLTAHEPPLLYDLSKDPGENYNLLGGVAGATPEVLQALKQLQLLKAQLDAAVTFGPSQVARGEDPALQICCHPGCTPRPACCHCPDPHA
How it was run: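 Cell-based enhancement test: residual ASA activity in SV40-transformed I179S patient fibroblasts is measured by pNCS turnover (0.5mM final, 14h, room temperature) following 48h compound incubation; higher fluorescence indicates activation.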

[2] = qHTS Assay for Identifying Gametocytocidal Compounds (AID 743244); also: potency is read from the fitted curve at half-maximal effect;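 as to max response: % is scaled to controls: 0 for no effect and ±100 for the full control effect; actives lower the fluorescent signal which means gametocytes are killed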; conditions: P. falciparum 3D7 stage III-V gametocytes, alamarBlue, 72 h; max response: active compounds read low
How it was run: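 Compounds are pinned into medium, gametocytes (stage III–V, 3D7, 20,000 cells/well) added, and plates held 72 h at 37 °C in 5% CO2. AlamarBlue follows for 24 h before fluorescence reading.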

For `CN=C(N)NCCC[C@H](N)C(=O)O`, the outcome [1] was “inactive; inhibitor; fitted 0.0054 uM”.
With `NC(N)=NCc1cccc(I)c1` the outcome [1] was “inactive”.
With `CCC(CC)(CC(=O)Nc1cccc(/C=C/c2nc(C3CCC3)cs2)c1)C(=O)O` the max response [2] was 48.4%.
`CC(C)(C)NC[C@H](O)COc1cccc2c1CCCC2=O` showed a max response [2] of -0.406%.
Work on `CCc1oc2ccccc2c1C(=O)c1cc(I)c(O)c(I)c1` yielded a max response [2] of 0.665%.
In the case of `FC1(F)C(F)(F)C(F)(F)C2(F)C(F)(F)C(F)(F)C(F)(F)C(F)(F)C2(F)C1(F)F` (configuration not stated), the max response [2] is reported as -4.02%.
Work on `COC(=O)C(c1ccccc1Cl)N1CCc2sccc2C1` (configuration not stated) yielded a max response [2] of 14.8%.
Molecule `Cc1c[nH]c2ccccc12` has a max response [2] of 0.215%.
Molecule `CCCCCCCCCCCCSCCOCCO` has a max response [2] of 3.73%.
`CC1=C(C(=O)O)N2C(=O)[C@@H](NC(=O)[C@H](N)c3ccccc3)[C@H]2SC1` gave a max response [2] of 2.91%.
In the case of `O=C(O)CCNC(=O)c1ccccc1`, the max response [2] is reported as 7.27%.
`O=C(Nc1ccccc1)OCC(CN1CCCCC1)OC(=O)Nc1ccccc1` (configuration not stated) gave a max response [2] of 3.58%.
`Cc1cc(CC(=O)O)c(C)n1-c1ccc(Cl)cc1` gave a max response [2] of -9.92%.
Work on `Cc1cc(NS(=O)(=O)c2ccc(N)cc2)nc(C)n1` yielded a max response [2] of 18.7%.
`CN(C)CCC[C@@]1(c2ccc(F)cc2)OCc2cc(C#N)ccc21` showed a max response [2] of -8.84%.
For `CO[C@]12C[C@@H](COC(=O)c3cncc(Br)c3)CN(C)[C@@H]1Cc1cn(C)c3cccc2c13`, the max response [2] was 10.7%.
In the case of `O=C(O)CCc1nc2ccccc2[nH]1`, the max response [2] is reported as 8.17%.
`C[C@H]1[C@H]2CC[C@H]3[C@@H]4CC=C5C[C@@H](N(C)C)CC[C@]5(C)[C@H]4CC[C@]23CN1C` showed a max response [2] of -6.8%.
`NC1CCN(c2nc3c(cc2F)c(=O)c(C(=O)O)cn3-c2ccc(F)cc2F)C1` (configuration not stated) gave a max response [2] of -5.91%.
`N#C/C(=C1\SCC(c2ccccc2Cl)S1)n1ccnc1` (configuration not stated) showed a max response [2] of 17.4%.
With `CN1CCN(c2cc3c(cc2F)c(=O)c(C(=O)O)cn3-c2ccc(F)cc2)CC1` the max response [2] was -4.31%.
For `C[N+]12CCC(CC1)C(OC(=O)C(O)(c1ccccc1)c1ccccc1)C2` (configuration not stated), the max response [2] was -5.86%.
With `O=C(Nc1ncc([N+](=O)[O-])s1)c1cccs1` the max response [2] was 35.1%.
`C=C1c2cccc(O)c2C(O)=C2C(=O)[C@]3(O)C(O)=C(C(N)=O)C(=O)[C@@H](N(C)C)[C@@H]3[C@@H](O)[C@H]12` gave a max response [2] of -4.37%.
In the case of `CCCCCCCCCCCCCC[N+](C)(C)Cc1ccccc1`, the Potency [2] is reported as 8.91 µM (active).
Work on `CCCCc1cc2ccccc2c(OCCN(C)C)n1` yielded a max response [2] of -5.86%.
`COc1cc(O)c(C(=O)c2ccccc2)cc1S(=O)(=O)O` gave a max response [2] of -9.98%.
For `CC(C)CCCC(C)N` (configuration not stated), the max response [2] was 6.57%.
With `CCOC(=O)[C@@](C)(N)Cc1ccc(O)c(O)c1` the max response [2] was 1.03%.
For `Cc1cccc(C)c1NC(=O)c1ccccc1C(=O)O`, the max response [2] was -7.1%.
`CC(C)[N+](C)(C)CC(O)COc1cccc2ccccc12` (configuration not stated) gave a max response [2] of -10.5%.
For `CC(=O)NCCCCCC(=O)O`, the max response [2] was -5.55%.
Molecule `COc1cc(NS(=O)(=O)c2ccc(N)cc2)ncn1` has a max response [2] of -7.94%.
For `CCCc1ncc(C[n+]2ccccc2C)c(N)n1`, the max response [2] was 8.25%.
For `CCN1/C(=C/C=C/c2sc3ccccc3[n+]2CC)Sc2ccccc21`, the Potency [2] was 1.58 µM (active).
With `N#CCC(=O)NN` the max response [2] was -7.78%.
`CC(C)[C@@H]1CC[C@@H](C)CC1=O` showed a max response [2] of -7.98%.
Molecule `Nc1nc(-c2ccccc2)c(Br)c(=O)[nH]1` has a max response [2] of -0.157%.
`O=[N+]([O-])c1cccc(S(=O)(=O)NCCNS(=O)(=O)c2cccc([N+](=O)[O-])c2)c1` gave a max response [2] of 1.36%.
Work on `CC(C)Cn1cnc2c1c(=O)n(C)c(=O)n2C` yielded a max response [2] of -4.05%.
In the case of `Cl/C(=C\n1cncn1)c1ccc(Cl)cc1Cl`, the max response [2] is reported as -6.68%.
For `CC(=O)Oc1ccc(C)cc1`, the max response [2] was -2.81%.
